# Experimental data: PubChem BioAssay (EPA / NIEHS)
# Values joined by “and” are separate entries in the source; they are usually repeats but may differ in a detail not shown here. Equal entries are not always repeated. Records with an inconclusive call do not appear. The source holds several records for some structures; these can differ, active in one and inactive in another. Active and inactive are the calls of the source. Rule for the calls: active = hit-call score of the fitted dose curve at least 0.9, where 1 is the maximum; inconclusive = response in the unintended direction; inactive = score below 0.9.
# Target: human Thyroid Receptor alpha (THRa1), THRA (gene 7067) (UniProt P10827)
# Sequence (P10827 whole entry, looked up): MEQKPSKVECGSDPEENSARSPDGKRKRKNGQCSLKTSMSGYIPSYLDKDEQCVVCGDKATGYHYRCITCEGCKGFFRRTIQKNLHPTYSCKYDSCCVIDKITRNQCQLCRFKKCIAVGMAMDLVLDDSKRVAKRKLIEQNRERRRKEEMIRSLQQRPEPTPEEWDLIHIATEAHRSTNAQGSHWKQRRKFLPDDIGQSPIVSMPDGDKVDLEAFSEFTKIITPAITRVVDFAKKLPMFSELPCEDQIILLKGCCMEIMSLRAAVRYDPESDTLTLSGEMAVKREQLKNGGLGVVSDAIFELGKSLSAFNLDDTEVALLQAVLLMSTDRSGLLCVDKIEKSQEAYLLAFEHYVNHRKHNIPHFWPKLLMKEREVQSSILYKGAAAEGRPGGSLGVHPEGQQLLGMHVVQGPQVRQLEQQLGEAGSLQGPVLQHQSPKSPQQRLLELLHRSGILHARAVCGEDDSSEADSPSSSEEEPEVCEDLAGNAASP
# Assay: ATG_THRa1_TRANS: Attagene TRANS-FACTORIAL HepG2 Assay for human Thyroid Receptor alpha (THRa1) (AID 2283014)
# Protocol: ATG_TRANS is a cell-based, multiplexed-readout assay that uses HepG2, a human liver cell line, with measurements taken at 24 hours after chemical dosing in a 24-well plate.ATG_THRa1_TRANS is one of 30 assay component(s) measured or calculated from the ATG_TRANS assay. It is designed to make measurements of mRNA induction, a form of inducible reporter, as detected with fluorescence intensity signals by Reverse transcription polymerase chain reaction (RT-PCR) and Capillary electrophoresis technology.Data from the assay component ATG_THRa1_TRANS was analyzed into 1 assay endpoint. This assay endpoint, ATG_THRa1_TRANS, was analyzed in the positive analysis fitting direction relative to DMSO as the negative control and baseline of activity. Using a type of inducible reporter, measures of mRNA for gain-of-signal activity can be used to understand the reporter gene at the transcription factor-level as they relate to the gene THRA. Furthermore, this assay endpoint can be referred to as a primary readout, because this assay has produced multiple assay endpoints where this one serves a reporter gene function. To generalize the intended target to other relatable targets, this assay endpoint is annotated to the nuclear receptor intended target family, where the subfamily is non-steroidal.
# Human liver HepG2 cells are transiently transfected with multiple reporter transcription units (MRTUs) in 6-well plates using FuGene 6 reagent (Roche; 3 ml FuGene/1 mg DNA). The MRTU constructs are regulated by a cis-regulating element (promoter). […] A major difference between the CIS and TRANS system is that in CIS activities of endogenous TFs are measured, whereas the TRANS assay evaluates changes in activities of exogenous, chimeric NR-Gal4 proteins. […] At the end of 24 hour incubation, total RNA was isolated using TriZol reagent (Invitrogen). The isolated RNA is then reverse-transcribed using oligo(dT) primer and Mo-MLV reverse transcriptase (Invitrogen) with DNAse I (Ambion) treatment for 30 min. The one-tenth of the produced cDNA was amplified by PCR using Taq DNA polymerase (Invitrogen) and two reporter sequence-specific primers. The PCR products were fluorescently labeled by primer extension with 6-arboxyfluorescein (6-FAM) 5'-labeled reporter sequence-specific primer (2 min at 95 C, 20 s at 68 C and 10 min at 72 C) and these products were digested with 5U of HpaI (New England Biolabs) for 2h at 37 C. The fragments were purified using Qiaquick PCR columns (Qiagen), analyzed on an ABI 3130xL genetic analyzer (Applied Biosystems) with peak positions identified by using a set of X-rhodamine (ROX)-labeled MapMarker1000 molecular weight standards (BioVentures). The raw capillary electrophoresis data was processed using Attagraph software (Attagene).
SMILES,outcome,AC50
NNC(=O)CCCCC(=O)NN,inactive,–
CCCCCCCCCCCC[N+](C)(C)CCCCCCCCCCCC,inactive,–
Cc1[nH]nc2c1N=C(c1ccccc1Cl)c1cc([N+](=O)[O-])ccc1N2,inactive,–
CC(=O)CC(C)C,inactive,–
O=S(=O)(O)c1ccc2cc(O)ccc2c1,inactive,–
Clc1ccc2c(Cl)ccnc2c1,inactive,–
CC(C)C=O,inactive,–
Cc1cc(Cc2cc(C)cc(C(C)(C)C)c2O)c(O)c(C(C)(C)C)c1,inactive,–
CCCCCCCCCCCCCC[n+]1ccccc1,inactive,–
Clc1ccc(Nc2nnc(Cc3ccncc3)c3ccccc23)cc1,inactive,–
COc1ccccc1NC(=O)c1cc2ccccc2cc1O,–,21.7 µM (active)
CN(C)CCOC(c1ccccc1)c1ccccc1,inactive,–
CCCCCc1ccc(O)cc1,inactive,–
Cc1cc(=O)oc2cc(O)ccc12,inactive,–
CCCCC(CC)C(=O)OCCOCCOCCOCCOC(=O)C(CC)CCCC (stereo not given),inactive,–
CS(=O)(=O)c1ccc([C@@H](CC2CCCC2)C(=O)Nc2cnccn2)cc1Cl,inactive,–
C=COC(=O)C(C)(C)CCCCCC,inactive,–
Cc1ccc(N=Nc2c(O)ccc3ccccc23)c(C)c1,inactive,–
NC(=NCCCCCCN=C(N)/N=C(\N)Nc1ccc(Cl)cc1)/N=C(\N)Nc1ccc(Cl)cc1,inactive,8.56 µM (active) and 6.83 µM (active)
C[C@]12CC[C@@H]3c4ccc(O)cc4CC[C@H]3[C@@H]1C[C@@H](O)[C@@H]2O,inactive,–

SMILES,outcome,AC50
O=C(NCc1ncc(C(F)(F)F)cc1Cl)c1c(Cl)cccc1Cl,inactive,–
CC1=CC(=O)c2ccccc2C1=O,inactive,–
CC(C)(c1ccc(Oc2ccc(N)cc2)cc1)c1ccc(Oc2ccc(N)cc2)cc1,inactive,–
C=CC(=O)OCCC(F)(F)C(F)(F)C(F)(F)C(F)(F)C(F)(F)C(F)(F)F,inactive,–
O=CC(F)(F)C(F)(F)C(F)(F)C(F)F,inactive,–
Cc1cc(C(C)(C)C)c(O)c(C(C)(C)C)c1,inactive,–
COC(=O)CC(C(C)=O)C(=O)OC (stereo not given),inactive,–
OCC(CO)(CBr)CBr,inactive,–
FC1(F)C=CC(F)(F)C1(F)F,inactive,–
CN(C)c1ccc(C(=C2C=CC(=[N+](C)C)C=C2)c2ccccc2)cc1,inactive,–
CCCCCCOC(=O)c1ccc(O)cc1,inactive,–
CNNCc1ccc(C(=O)NC(C)C)cc1,inactive,–
COC(O)c1ccccc1 (stereo not given),inactive,–
CCOC(=O)CN[C@@H](C(=O)N1CC[C@H]1C(=O)NCc1ccc(/C(N)=N/O)cc1)C1CCCCC1,inactive,–
Oc1c(Cl)cc(Cl)cc1Sc1cc(Cl)cc(Cl)c1O,inactive,–
O=C1c2ccc(O)c(O)c2C(=O)c2c(O)ccc(O)c21,–,13.8 µM (active)
CCCCCCCCCCCCCCCC(=O)OC,inactive,–
NS(=O)(=O)O,inactive,–
CCCCCCCCCCCC,inactive,–
